The list is not random: actives were taken first. Their share in the collection is about 22%.
Shiga toxin inh: A qHTS for Small Molecule Inhibitors of Shiga Toxin; inhibition, % at 38.7 µM; Vero cells, Shiga toxin protein synthesis inhibition reporter; AID 2315, 2010; 9.2% of 290,000 active; in the data active = inhibition mostly above about 28%, no sharp cut-off; inactive = mostly below about 43%
Cycloheximide cs: Cycloheximide Counterscreen for Small Molecule Inhibitors of Shiga Toxin. max response, %. cell reporter, cycloheximide protein synthesis inhibition counterscreen. 12% of 300,000 active; in the data active = max response mostly above about 13%, no sharp cut-off; inactive = mostly below about 14%; note: read at 38.3 µM for the half of the compounds with a filed dose
LmPK inh: qHTS Assay for Inhibitors of Leishmania Mexicana Pyruvate Kinase (LmPK) | Potency, µM (doses to about 57.5 µM), actives largely listed as inhibitors | Q27686 | 0.37% of 290,000 active | AID 1721, 2009 | purified LmPK, Kinase-Glo ATP luminescence, 1 h
Target sequence (Q27686 whole entry, looked up): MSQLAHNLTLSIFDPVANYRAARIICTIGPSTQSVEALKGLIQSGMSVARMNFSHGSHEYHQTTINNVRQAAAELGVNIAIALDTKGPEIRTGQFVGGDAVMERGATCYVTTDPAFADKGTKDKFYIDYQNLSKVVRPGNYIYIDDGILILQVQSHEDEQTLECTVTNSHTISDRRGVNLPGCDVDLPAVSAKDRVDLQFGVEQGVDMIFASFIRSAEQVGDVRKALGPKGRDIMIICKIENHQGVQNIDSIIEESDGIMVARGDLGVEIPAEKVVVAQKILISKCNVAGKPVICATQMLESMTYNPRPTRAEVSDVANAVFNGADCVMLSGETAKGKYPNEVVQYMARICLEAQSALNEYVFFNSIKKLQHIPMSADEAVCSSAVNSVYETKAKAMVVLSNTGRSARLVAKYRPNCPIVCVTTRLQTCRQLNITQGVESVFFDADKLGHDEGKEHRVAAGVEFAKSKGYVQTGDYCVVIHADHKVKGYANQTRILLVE
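ATP generated from ADP (0.1 mM) and PEP (0.5 mM) by 0.1 nM LmPK over 1 h at room temperature (pH 7.2 imidazole buffer) was detected by coupled luciferase luminescence. Values were normalized to uninhibited and no-enzyme wells.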
Pf growth 48h: Primary qHTS for delayed death inhibitors of the malarial parasite plastid, 48 hour incubation; Potency, µM (doses to about 28.7 µM), most hits filed as inhibitors; 5.9% of 310,000 active; AID 504832, 2011; P. falciparum luciferase growth in erythrocytes, 48 h
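Parasite viability was followed by luminescence of a genomically integrated firefly luciferase. Cultures held 0.1% parasitemia at 2% hematocrit (final), incubated under 5% CO2 at 37 C.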
Pf growth 96h: Primary qHTS for delayed death inhibitors of the malarial parasite plastid, 96 hour incubation | P. falciparum luciferase reporter growth, 96 h | Potency, µM (titrated, usually from 28.7 µM), usual class: inhibitors | 6.9% of 320,000 active
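P. falciparum expressing integrated firefly luciferase, in erythrocytes at 2% hematocrit, 0.05% parasitemia, incubated with compounds 96 h at 37 C, 5% CO2. Growth inhibition read as loss of luminescence; two-generation exposure targets delayed-death apicoplast inhibitors.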
Of the large screens only hits and unclear results are named; the others gave an inactive call. Unless noted, calls come from the whole dose curve; as a rule, active = well fitted inhibition curve with a large enough effect; inconclusive = small, poorly fitted or top-dose-only effect, or another doubt; inactive = no such curve, though single readings can be large or run the other way.

O=C(NCC(c1ccco1)N1CCCC1)c1cccc(NS(=O)(=O)c2ccccc2)c1 (centres undefined)	Pf growth 48h 10µM, Pf growth 96h inconclusive (no result: Shiga toxin inh, Cycloheximide cs, LmPK inh)
CCn1c(C)c(CS(=O)(=O)c2ccccc2)[nH]c1=O	Cycloheximide cs 34
O=C(c1ccc2ccccc2n1)N(CCO)Cc1ccccc1	none
Cc1[nH]c(C)c(S(=O)(=O)NCCc2ccc(S(N)(=O)=O)cc2)c1C(=O)N1CCCC1	Pf growth 96h inconclusive
C[C@@H]1CN(CCCn2c3ccccc3c3ccccc32)C[C@H](C)N1	Pf growth 48h 8.49µM, Pf growth 96h 5.36µM
O=[N+]([O-])c1ccccc1S(=O)(=O)N1CCCc2ccccc21	Cycloheximide cs 30, Pf growth 96h inconclusive (no result: Shiga toxin inh)
CCOC(=O)c1c(C)oc2c1c(C(c1cccnc1)N1CCN(C)CC1)c(O)c1ccccc12 (centres undefined)	Shiga toxin inh 156, Cycloheximide cs 53
CN(C)/C=N/C(=S)Nc1ccccc1Cl	Shiga toxin inh 49.3, Cycloheximide cs 39.1
CC1Cc2ccccc2N1C(=O)Cn1cnc2ccccc21 (centres undefined)	none
CCOC(=O)c1c(C)[nH]c(C(=O)COC(=O)CCSc2ccccc2)c1C	Shiga toxin inh 60, Cycloheximide cs 46
CCC(C)n1c(=O)c2sccc2n2c(CCCC(=O)N3CCC(C(N)=O)CC3)nnc12 (centres undefined)	none
CC(C)Oc1cccc(-c2nnc(SCC(=O)Nc3ccc4c(c3)OCCO4)n2N)c1	Cycloheximide cs 34.2
COc1ccc(C(=O)CSc2nnc(CN3CCCCC3)n2-c2ccc(F)cc2)cc1	Pf growth 96h inconclusive
COc1ccc(CCN2CC(C(=O)NCCc3ccccc3)CC2=O)cc1OC (centres undefined)	Shiga toxin inh 172, Cycloheximide cs 36, Pf growth 96h inconclusive
Cc1cccc([N+](=O)[O-])c1NC(=O)CSc1nnc2ccccn12	Pf growth 96h inconclusive (no result: Shiga toxin inh, Cycloheximide cs, LmPK inh)
O=C(O)C/C(=C\c1cccc(NC(=O)c2ccccc2Cl)c1)c1nc2ccccc2s1	Shiga toxin inh 52, Cycloheximide cs 26, Pf growth 96h inconclusive
CCOc1ccccc1N(CC(=O)Nc1ccccc1)S(=O)(=O)c1ccccc1	Pf growth 48h inconclusive, Pf growth 96h 11.7µM
O=C(c1ccc(Cl)cc1)N1CCN(c2ccnc3cc(Cl)ccc23)CC1	Pf growth 48h 13µM
CCOc1cc(S(=O)(=O)N2CCC(Cc3ccccc3)CC2)c(OCC)cc1-n1cnnn1	Pf growth 48h 13µM, Pf growth 96h inconclusive
N#CCC(=O)Nc1ccc(C(=O)N2CCN(S(=O)(=O)c3ccc4ccccc4c3)CC2)cc1	Pf growth 48h 15µM, Pf growth 96h inconclusive
O=Cc1c(NCCN2CCCC2)c2ccccc2[nH]c1=O	none
COc1cc(/C(C)=N/NC(=O)CSc2nncn2C)ccc1OCc1ccccc1Cl	Shiga toxin inh 84, Cycloheximide cs 38, Pf growth 48h inconclusive, Pf growth 96h inconclusive
Cc1cc(NC(=O)CN2C(=O)N(C)C3(CCCCC3)C2=O)ccc1Br	Pf growth 48h inconclusive (no result: Shiga toxin inh, Cycloheximide cs, LmPK inh)
N/C(=N\OC(=O)Cc1ccccc1)c1ccccn1	Cycloheximide cs 28
COc1ccc(-c2nnc3ccc(SC(C(C)=O)C(C)=O)nn23)cc1OC	Pf growth 48h 9.3µM, Pf growth 96h inconclusive
COc1ccc(S(=O)(=O)N2CCOCC2)cc1NC(=O)COc1ccc(C(C)=O)cc1OC	none (no result: Shiga toxin inh, Cycloheximide cs, LmPK inh)
c1cncc(-c2nc(NCCCn3ccnc3)c3ccccc3n2)c1	Pf growth 96h inconclusive
CCN(CC)S(=O)(=O)c1ccc(N2CCOCC2)c(NS(=O)(=O)c2ccc(C)c(C)c2)c1	Pf growth 48h 7.4µM, Pf growth 96h 4.1µM
COc1ccccc1-n1c(SCC(=O)Nc2nnc(C)s2)nc2c(c1=O)SCC2	Pf growth 96h 11.7µM
CCC(C)NS(=O)(=O)c1ccc(-c2csnn2)s1 (centres undefined)	none (no result: Pf growth 48h)
CC(NC(=O)c1ccc(C(C)(C)C)cc1)C(=O)O (centres undefined)	none (no result: Pf growth 48h)
Cc1cnc(C(=O)Nc2ccc(S(=O)(=O)NCC(C)C)cc2)cn1	Pf growth 48h inconclusive, Pf growth 96h 9.3µM
C=CCn1c(-c2ccc3ncccc3c2)n[nH]c1=S	LmPK inh inconclusive
Cc1ccccc1NN=Nc1nc2c([nH]1)c(=O)n(C)c(=O)n2C	none
COc1ccc(NC(=O)c2cc(C)no2)cc1	Shiga toxin inh 71.6, Cycloheximide cs 35.8
O=C(COC(=O)c1cccc(S(=O)(=O)N2CCOCC2)c1)Nc1nc(-c2ccccc2Cl)cs1	Shiga toxin inh 93, Cycloheximide cs 28
COc1ccc(OC)c(NC(=O)C2CCCN2C(=O)OCc2ccccc2)c1 (centres undefined)	Pf growth 48h 13µM
CC1CC(C)CN(c2oc(-c3ccco3)nc2C#N)C1 (centres undefined)	Cycloheximide cs 13.2, Pf growth 96h inconclusive
N#C/C(=C\c1ccc(OC(F)F)cc1)C(=O)N1CCCCC1	Shiga toxin inh 46.1, Cycloheximide cs 27.5
COCC(C)n1c(SCC(=O)Nc2sccc2C(N)=O)nc2ccccc2c1=O (centres undefined)	Pf growth 48h 9.3µM, Pf growth 96h inconclusive (no result: Shiga toxin inh, Cycloheximide cs, LmPK inh)
Cc1ncc(C[n+]2csc(CCOP(=O)(O)O)c2C)c(N)n1	none (no result: Shiga toxin inh, Cycloheximide cs, LmPK inh)
CC(C)n1cnc2c(NCc3ccc(S(N)(=O)=O)cc3)nc(NCc3ccc(S(N)(=O)=O)cc3)nc21	Pf growth 48h inconclusive, Pf growth 96h inconclusive
Cc1ccn2cc(-c3cccc(NS(C)(=O)=O)c3)nc2c1	Shiga toxin inh 59.0, Cycloheximide cs 59.6
Cc1nc(CNC(=O)CC2C(=O)NCCN2Cc2cccc(Oc3ccccc3)c2)cs1 (centres undefined)	Pf growth 96h inconclusive
Nc1nccc(-c2cccs2)n1	Pf growth 48h inconclusive
COc1ccccc1C(=O)NC(=O)COC(=O)CN1C(=O)NC(C)(C)C1=O	none (no result: Shiga toxin inh, Cycloheximide cs, LmPK inh)
COc1ccc(NS(=O)(=O)c2ccc(N3CCOCC3)c(NC(=O)c3ccc(OC)cc3)c2)cc1	Pf growth 96h 12µM
COc1cccc(-c2c(C(=O)N/N=C(\C)c3ccc(Cl)s3)nnn2-c2nonc2N)c1	Pf growth 48h inconclusive, Pf growth 96h inconclusive
CCOC(=O)c1c(C)n(C)c2ccc(OC)c(NC(=O)CN3CCC(C(=O)OCC)CC3)c12	Pf growth 48h inconclusive, Pf growth 96h 3.29µM
CCc1cccc(C)c1NC(=S)NCc1ccc2[nH]c(C)cc2c1	Pf growth 48h 13µM, Pf growth 96h 10µM
COc1ccc(-c2cn(CCC(=O)O)c(C)n2)cc1	none (no result: Shiga toxin inh, Cycloheximide cs, LmPK inh)
Cc1ccccc1NC(=O)c1ccc(OCc2c(C)noc2C)cc1	Pf growth 48h inconclusive (no result: Shiga toxin inh, Cycloheximide cs, LmPK inh)
